From PubChem BioAssay (NCI)
This is part of a sample that, as a whole, favours compounds with a hit. Of some 79,000 tested, about 15% had one in any assay. Rule as the data show it: active = growth inhibition above about 70%; inactive = the rest.

Columns and labels:
[1] = NCI Yeast Anticancer Drug Screen. Data for the rad50 strain (AID 155);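 also: 0% = growth of vehicle-only cultures of the same strain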; conditions: S. cerevisiae rad50 strain growth inhibition; at 50.0 µM; stronger effect = higher value
Outline: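 Inhibition values express reduced yeast growth in compound-treated cultures relative to vehicle-treated controls.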

[2] = NCI Yeast Anticancer Drug Screen. Data for the mec2-1 strain (AID 157); conditions: S. cerevisiae mec2-1 strain, at 50.0 µM, stronger effect = higher value
Outline: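 Mutant yeast (mec2-1) grown with compound; growth inhibition relative to vehicle control reported.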

[3] = NCI Yeast Anticancer Drug Screen. Data for the sgs1 mgt1 strain (AID 161);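 also: 0% = growth of cultures given vehicle only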; conditions: S. cerevisiae sgs1 mgt1 strain, at 50.0 µM, stronger effect = higher value
Outline: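 Yeast cells carrying a defined DNA-repair defect were exposed to test compounds. Growth inhibition was measured relative to vehicle-treated controls.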

[4] = NCI Yeast Anticancer Drug Screen. Data for the cln2 rad14 strain (AID 165);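 also: 0% = growth equal to vehicle treated cultures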; conditions: S. cerevisiae cln2 rad14 strain, at 50.0 µM, stronger effect = higher value
Outline: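 Readout is yeast growth inhibition versus vehicle-treated controls, using a strain with cln2 and rad14 alterations exposed to compound.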

[5] = NCI Yeast Anticancer Drug Screen. Data for the bub3 strain (AID 167); conditions: S. cerevisiae bub3 mutant strain, at 50.0 µM, stronger effect = higher value
Outline: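 Steps: expose the mutant yeast strain to compound; grow alongside vehicle-treated cultures; measure growth; express inhibition against the vehicle cultures.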

[6] = NCI Yeast Anticancer Drug Screen. Data for the mlh1 rad18 strain (AID 175); conditions: S. cerevisiae mlh1 rad18 strain growth inhibition; at 50.0 µM; stronger effect = higher value
Outline: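 Genetically defined yeast (DNA repair-deficient) exposed to compounds; growth inhibition determined relative to vehicle.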

Measured: growth inhibition

Cc1nc2nc(NCCCN(C)C)nc(NCCCN(C)C)c2nc1C
inactive: [1] 18.8% | [2] 1.25% | [3] 22.1% | [4] 23.6% | [5] 21.4% | [6] 15.3%

Cc1ccc(N=NC(=O)NNc2ccc(C)c([N+](=O)[O-])c2)cc1[N+](=O)[O-]
inactive: [1] 55% | [2] 3.9% | [3] 17.6% | [4] 16.1% | [5] 6.45% | [6] 32.4%

Clc1nc(N2CCOCC2)c2[nH]cnc2n1
inactive: [1] -5.9% | [2] 5.7% | [3] 3.9% | [4] -6.1% | [5] 8.8% | [6] 6.25%

C=C1C(=O)OC2C1C(OC(=O)/C(=C/CO)CO)CC1(CO1)C1CC=C(C)C21 (stereo unspecified)
inactive: [1] 32.2% | [2] 8.05% | [3] 19.8% | [4] -2.15% | [5] -1.95% | [6] 9.6%

Cc1cc(N(CCC#N)CCC#N)ccc1N=Nc1ccc(C(=O)O)cc1
inactive: [1] -30.9% | [2] -34.6% | [3] -13.7% | [4] -1.15% | [5] -2.9% | [6] -25%

O=C(O)c1ccc(-c2ccc(O)cc2)cc1
inactive: [1] 10.8% | [2] 5.85% | [3] 2% | [4] -34% | [5] -6.7% | [6] 9.4%

COc1ccc2c(=O)c(Cc3c[nH]c4ccccc34)coc2c1
inactive: [1] 27.6% | [2] 12% | [3] 29% | [4] -35.6% | [5] 9.85% | [6] 19.2%

Cc1cc(S(=O)(=O)Nc2n[nH]c(-c3ccc(Cl)cc3)n2)c(SSc2cc(Cl)c(C)cc2S(=O)(=O)Nc2n[nH]c(-c3ccc(Cl)cc3)n2)cc1Cl
inactive: [1] 34.5% | [2] 15.2% | [3] 27.8% | [4] 34.7% | [5] 30.6% | [6] 32.2%

O=C1CSC(=O)N1
inactive: [1] -24.3% | [2] -14.4% | [3] -0.2% | [4] -32.8% | [5] -38% | [6] -41.5%

CS(=O)(=O)Nc1cccc(C(=O)NN)c1
inactive: [1] -8.1% | [2] -16.2% | [3] -3.4% | [4] -11.3% | [5] -11.7% | [6] 14.4%

CC1CN(c2ccc(Cl)cc2)CC(C)OC(=O)O1 (stereo unspecified)
inactive: [1] 18.8% | [2] -5.75% | [3] 5.65% | [4] 22.9% | [5] 21.8% | [6] 8.6%

C[N+](C)(C)c1cc(Br)c(O)c(Br)c1
inactive: [1] 1.85% | [2] 31.9% | [3] 12% | [4] -2.75% | [5] 41.2% | [6] 33%

CC1(C)OCCS1
inactive: [1] -4.2% | [2] 18.1% | [3] 6.7% | [4] 18.6% | [5] 20.6% | [6] 13.9%

CCc1ccccc1OCc1ccccc1
inactive: [1] 18.4% | [2] 11.8% | [3] 14.2% | [4] 6.9% | [5] 1% | [6] 1.75%

COc1ccc(CCN=C2OCc3ccccc32)cc1OC
inactive: [1] 36.1% | [2] -49.6% | [3] -42.6% | [4] -18.6% | [5] -21.5% | [6] -50.7%

[O-][N+]1(CC[N+]2([O-])CCCCC2)CCCCC1
inactive: [1] -16.8% | [2] -4.9% | [3] 1.7% | [4] -37.3% | [5] -0.65% | [6] 15.8%

CC(O)C(O)C(O)C(=O)C=O (stereo unspecified)
inactive: [1] 5.8% | [2] 29.1% | [3] 6.1% | [4] 14.2% | [5] -25.4% | [6] 10.4%

O=C(CCn1ccnc1[N+](=O)[O-])NCCCn1ccnc1[N+](=O)[O-]
inactive: [1] -24.1% | [2] -2.15% | [3] -42.4% | [4] -1% | [5] -34.4% | [6] -52.2%

COc1ccc(CN2CCCN(Cc3ccc(OC)cc3OC)C2c2cc(OC)ccc2OC)c(OC)c1
inactive: [1] -0.85% | [2] -0.85% | [3] 1.3% | [4] 10.5% | [5] -1.85% | [6] -0.4%

O=S(=O)(c1cccc(C(F)(F)F)c1)N(CCCCCN(S(=O)(=O)c1cccc(C(F)(F)F)c1)S(=O)(=O)c1cccc(C(F)(F)F)c1)S(=O)(=O)c1cccc(C(F)(F)F)c1
inactive: [1] -12.2% | [2] 2.95% | [3] 0.2% | [4] 21.3% | [5] 11.9% | [6] 10.2%

CC1=NN(C(=O)CC(=O)Nc2ccc(C(=O)O)cc2)C(=O)C1N=Nc1ccc(S(N)(=O)=O)cc1 (stereo unspecified)
inactive: [1] -4.7% | [2] -15.8% | [3] -1.5% | [4] -24.3% | [5] 0.55% | [6] -5.95%

COC(=O)C(NC(=O)COc1ccccc1[N+](=O)[O-])C(=O)OC
inactive: [1] -15.2% | [2] -1.3% | [3] 0% | [4] 3% | [5] -12.6% | [6] -12.3%

Cc1ccc(NC(=O)/C(CC(=O)c2sc(Nc3ccccc3Cl)nc2C)=N\Nc2ccc([N+](=O)[O-])cc2[N+](=O)[O-])c(C)c1
inactive: [1] -1% | [2] 17.1% | [3] 4.25% | [4] -12.1% | [5] 4.55% | [6] -4.25%

C=C(NC(C)=O)C(=O)O
inactive: [1] -4.65% | [2] -7.4% | [3] -11% | [4] 4.5% | [5] 10.9% | [6] 4.15%

O=C1OC([C@H](O)c2cccnc2)c2ccccc21 (stereo partly specified)
inactive: [1] -17.1% | [2] -24.9% | [3] -39.4% | [4] -22.9% | [5] -26.1% | [6] -21.6%

C=C1c2nc3ccccc3n2C=C(c2ccccc2)N1c1ccc([N+](=O)[O-])cc1
inactive: [1] 8.05% | [2] 41.6% | [3] 3.75% | [4] 13.6% | [5] 22.4% | [6] 27.9%

COc1ccc(/C=C2\CCCC(C(NO)c3ccc(OC)cc3)C2=NO)cc1 (stereo unspecified)
inactive: [1] 13.6% | [2] -33.4% | [3] 26.8% | [4] 1.15% | [5] 22.8% | [6] 18.2%

Cc1ccc(NC(=S)SCc2ccc([N+](=O)[O-])cc2)cc1C
inactive: [1] 16.5% | [2] 14.8% | [3] 8.6% | [4] -8.9% | [5] 12.9% | [6] 2.95%

O=C(O)Cc1ccc2ccccc2c1Br
inactive: [1] -8.5% | [2] 13.1% | [3] 1.8% | [4] 22.8% | [5] -8.6% | [6] 14.3%

NC(=NC1CCCCC1)/N=C(/N)Nc1ccc(Cl)cc1
inactive: [1] 26.8% | [2] 0.2% | [3] 5% | [4] -29.6% | [5] 4.7% | [6] 14.4%

CC(=O)Cc1ccc2[nH]c(C)cc(=O)c2c1
inactive: [1] -2.15% | [2] 5.25% | [3] -0.2% | [4] -34.4% | [5] -7.15% | [6] 4.55%

NNC(=O)CC(N)C(=O)O (stereo unspecified)
inactive: [1] 9% | [2] 4.4% | [3] -4.2% | [4] -20.7% | [5] 1.15% | [6] 2%

C=CCC(CNC(C)=O)(C1=CCCCC1)c1ccccc1 (stereo unspecified)
inactive: [1] 1.95% | [2] 13% | [3] 13.1% | [4] 19.8% | [5] 17.1% | [6] 12.7%

Cc1c2c([nH]c(=O)c1C)C=CC(Br)C2Br (stereo unspecified)
inactive: [1] -0.7% | [2] 0.55% | [3] 1.5% | [4] 3.2% | [5] 0.2% | [6] 6.95%

CCCNCC(O)c1cc(C(F)(F)F)nc2c(C(F)(F)F)cccc12 (stereo unspecified)
inactive: [1] 29.4% | [2] -0.15% | [3] 2.25% | [4] -25.4% | [5] 0.6% | [6] 19.1%

COc1ccc(C(Cl)=C(c2ccc(OCCN(C)C)cc2)c2ccc(OCCN(C)C)cc2)cc1
inactive: [1] 29.7% | [2] 15.6% | [3] 40.1% | [4] 28.8% | [5] 28.4% | [6] 20.1%

CN(C)S(=O)(=O)C(C(=O)Nc1ccccc1)c1ccccc1 (stereo unspecified)
inactive: [1] -1.15% | [2] 13.8% | [3] 3% | [4] -34.7% | [5] -5.95% | [6] -10.5%

COc1ccc(NC(=O)C(F)(F)F)cc1
inactive: [1] 9.3% | [2] 3.85% | [3] 10.4% | [4] -2.2% | [5] 0.55% | [6] 1.75%

O=C(O)C1NCCC1Oc1ccccc1 (stereo unspecified)
inactive: [1] -3.9% | [2] -3.7% | [3] -16% | [4] -12.8% | [5] -1.5% | [6] 2.65%

O=S(=O)(N/N=C/c1ccc(/C=N/NS(=O)(=O)c2ccccc2)cc1)c1ccccc1
inactive: [1] -6.9% | [2] -15.8% | [3] -21.3% | [4] 12.6% | [5] -7.95% | [6] 0.15%

CN1CCC2(CC1)C(=NC1CCCCC1)NC(=O)N2c1ccccc1
inactive: [1] -26.4% | [2] -6.15% | [3] -5.45% | [4] 1.1% | [5] 6.6% | [6] 3.7%
